Calls of active or inactive are those of the source. Rule for the calls: active = hit-call score of the fitted dose curve at least 0.9, where 1 is the maximum; inactive = score below 0.9.
How the values were obtained:
Details in all cases: mRNA level, 48 h; actives raise or lower the signal
[1] = read-out: DNA damage-inducible transcript 3 (DDIT3), DDIT3 (gene 1649); test: LTEA_HepaRG_DDIT3: Life Technologies and Expression Analysis (LTEA) Assay for DNA damage-inducible transcript 3 (DDIT3) using HepaRG (AID 2283488)
Summary of the method: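 Differentiated human HepaRG cells in serum-free induction medium were exposed in duplicate for 48 h to 8 concentrations (top 100 uM, half-log steps, 0.5% DMSO). DDIT3 mRNA measured by TaqMan qRT-PCR, normalized to ACTB/GAPDH/POLR2A; bidirectional fit versus DMSO.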

[2] = read-out: Pro-epidermal growth factor (Homo sapiens) (UniProt P01133); test: LTEA_HepaRG_EGF: Life Technologies and Expression Analysis (LTEA) Assay for Epidermal growth factor (EGF) using HepaRG (AID 2283489)
Summary of the method: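 Concentration-response mRNA assay: HepaRG cells dosed 48 h (max 100 uM, 0.5% DMSO), EGF measured by qRT-PCR and normalized to ACTB/GAPDH/POLR2A.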

[3] = read-out: Early growth response protein 1 (EGR1) transcription factor, EGR1 (gene 1958); test: LTEA_HepaRG_EGR1: Life Technologies and Expression Analysis (LTEA) Assay for Early growth response protein 1 (EGR1) transcription factor using HepaRG (AID 2283490)
Summary of the method: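 Differentiated human HepaRG cells in serum-free induction medium were exposed in duplicate for 48 h to eight concentrations (top 100 uM, half-log steps) in 0.5% DMSO. EGR1 mRNA was quantified by qRT-PCR, normalized to ACTB, GAPDH and POLR2A, and fitted bidirectionally versus DMSO.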

[4] = read-out: Ezrin (EZR), EZR (gene 7430); test: LTEA_HepaRG_EZR: Life Technologies and Expression Analysis (LTEA) Assay for Ezrin (EZR) using HepaRG (AID 2283491)
Summary of the method: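 Gain or loss of EZR mRNA is scored relative to 0.5% DMSO in human HepaRG cultures treated 48 h with test chemicals in duplicate, eight half-log concentrations from 100 uM.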

[5] = read-out: Cytochrome P450 3A7 (Homo sapiens) (UniProt P24462); test: LTEA_HepaRG_CYP3A7: Life Technologies and Expression Analysis (LTEA) Assay for CYP3A7 using HepaRG (AID 2283492)
Summary of the method: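 qRT-PCR of CYP3A7 in HepaRG lysates after 48 h treatment; concentration-response (8 points, max 100 uM) analysed bidirectionally relative to 0.5% DMSO controls.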

[6] = read-out: CYP3A5 (gene 1577); test: LTEA_HepaRG_CYP3A5: Life Technologies and Expression Analysis (LTEA) Assay for CYP3A5 using HepaRG (AID 2283493)
Summary of the method: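 Differentiated HepaRG cells in serum-free induction medium were dosed 48 h with test chemicals (8-point half-log series, top 100 uM, 0.5% DMSO, duplicate). CYP3A5 mRNA measured by qRT-PCR, normalized to ACTB, GAPDH, POLR2A; bidirectional fit versus DMSO.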

[7] = read-out: Fatty Acid-Binding Protein 1 (FABP1), FABP1 (gene 2168); test: LTEA_HepaRG_FABP1: Life Technologies and Expression Analysis (LTEA) Assay for Fatty Acid-Binding Protein 1 (FABP1) using HepaRG (AID 2283494)
Summary of the method: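 Differentiated human HepaRG cells were exposed in duplicate for 48 h in serum-free induction medium to 8-point half-log concentration series topping at 100 uM in 0.5% DMSO. FABP1 mRNA measured by TaqMan qRT-PCR, normalized to ACTB/GAPDH/POLR2A; bidirectional fit versus DMSO.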

[8] = read-out: Cytochrome P450 4A22 (Homo sapiens) (UniProt Q5TCH4); test: LTEA_HepaRG_CYP4A22: Life Technologies and Expression Analysis (LTEA) Assay for Cytochrome P450 4A22 (CYP4A22) using HepaRG (AID 2283495)
Summary of the method: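 Concentration-response (8 points, max 100 uM, 0.5% DMSO) in human HepaRG liver cells after 48 h exposure. CYP4A22 mRNA by TaqMan qRT-PCR with housekeeping-gene normalization.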

[9] = read-out: Cytochrome P450 7A1 (Homo sapiens) (UniProt P22680); test: LTEA_HepaRG_CYP7A1: Life Technologies and Expression Analysis (LTEA) Assay for Cytochrome P450 7A1 (CYP7A1) using HepaRG (AID 2283496)
Summary of the method: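 Gene expression endpoint in human HepaRG liver cells treated for 48 h with test chemicals (up to 100 uM, 0.5% DMSO). Values come from bidirectional concentration-response fitting versus DMSO.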

[10] = read-out: Glutathione S-Transferase (GSTA2), GSTA2 (gene 2939); test: LTEA_HepaRG_GSTA2: Life Technologies and Expression Analysis (LTEA) Assay for Glutathione S-Transferase (GSTA2) using HepaRG (AID 2283497)
Summary of the method: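 Human HepaRG cells, plated 48 h, then exposed in serum-free induction medium for 48 h to eight half-log concentrations up to 100 uM in 0.5% DMSO, duplicate. GSTA2 mRNA by qRT-PCR, normalized to ACTB/GAPDH/POLR2A; bidirectional fit versus DMSO.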

[11] = read-out: Glutamate-cysteine ligase catalytic (GCLC), GCLC (gene 2729); test: LTEA_HepaRG_GCLC: Life Technologies and Expression Analysis (LTEA) Assay for Glutamate-cysteine ligase catalytic (GCLC) using HepaRG (AID 2283498)
Summary of the method: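 Differentiated human HepaRG cells, plated 48 h then switched to serum-free induction medium, were exposed in duplicate for 48 h to 8 half-log concentrations topping at 100 uM in 0.5% DMSO. GCLC mRNA was quantified by qRT-PCR against ACTB, GAPDH and POLR2A.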

[12] = read-out: growth arrest and DNA damage 45 (GADD45G), GADD45G (gene 10912); test: LTEA_HepaRG_GADD45G: Life Technologies and Expression Analysis (LTEA) Assay for growth arrest and DNA damage 45 (GADD45G) using HepaRG (AID 2283499)
Summary of the method: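 Concentration-response in HepaRG: 48 h dosing, 0.5% DMSO, highest level 100 uM. GADD45G expression by qRT-PCR, normalised to endogenous controls; bidirectional fit to DMSO.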

[13] = read-out: Glutamate-cysteine ligase regulatory (GCLM), GCLM (gene 2730); test: LTEA_HepaRG_GCLM: Life Technologies and Expression Analysis (LTEA) Assay for Glutamate-cysteine ligase regulatory (GCLM) using HepaRG (AID 2283500)
Summary of the method: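 Differentiated human HepaRG cells exposed 48 h in serum-free induction medium to 8-point half-log concentrations (top 100 uM, 0.5% DMSO), in duplicate. GCLM mRNA quantified by qRT-PCR, normalized to ACTB, GAPDH, POLR2A; bidirectional fitting versus DMSO.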

[14] = read-out: Glutathione S-transferase M3 (GSTM3), GSTM3 (gene 2947); test: LTEA_HepaRG_GSTM3: Life Technologies and Expression Analysis (LTEA) Assay for Glutathione S-transferase M3 (GSTM3) using HepaRG (AID 2283501)
Summary of the method: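 Expression of GSTM3 is determined by qRT-PCR in human liver HepaRG cells treated 48 h with an 8-point half-log range from 100 uM in 0.5% DMSO.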

[15] = read-out: Heat shock 70 kDa protein 1 (HSPA1A), gene 3303; test: LTEA_HepaRG_HSPA1A: Life Technologies and Expression Analysis (LTEA) Assay for Heat shock 70 kDa protein 1 (HSPA1A) using HepaRG (AID 2283502)
Summary of the method: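 Differentiated human HepaRG cells in serum-free induction medium were exposed in duplicate for 48 h to eight concentrations (top 100 uM, half-log steps, 0.5% DMSO). HSPA1A mRNA was quantified by qRT-PCR, normalized to ACTB, GAPDH and POLR2A, and fitted bidirectionally against DMSO.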

[16] = read-out: Hypoxia-inducible factor 1-alpha (Homo sapiens) (UniProt Q16665); test: LTEA_HepaRG_HIF1A: Life Technologies and Expression Analysis (LTEA) Assay for Hypoxia-inducible factor 1 (HIF1A) Trancription factor using HepaRG (AID 2283503)
Summary of the method: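 HepaRG, 48 h exposure, 8-pt half-log series from 100 uM, 0.5% DMSO vehicle, duplicates. Readout: HIF1A transcript by qRT-PCR (Fluidigm array), housekeeping-normalised. Bidirectional curve fit vs DMSO baseline.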

[17] = read-out: 3-Hydroxy-3-Methylglutaryl-CoA Synthase 2 (HMGCS2), HMGCS2 (gene 3158); test: LTEA_HepaRG_HMGCS2: Life Technologies and Expression Analysis (LTEA) Assay for 3-Hydroxy-3-Methylglutaryl-CoA Synthase 2 (HMGCS2) using HepaRG (AID 2283504)
Summary of the method: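 This steatosis marker was read as HMGCS2 mRNA change in HepaRG cells treated 48 h with up to 100 uM chemical. Normalisation used housekeeping genes; activity in either direction was fitted relative to 0.5% DMSO vehicle.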

[18] = read-out: HGF (gene 3082); test: LTEA_HepaRG_HGF: Life Technologies and Expression Analysis (LTEA) Assay for Hepatocyte Growth Facto (HGF) using HepaRG (AID 2283505)
Summary of the method: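 Using HepaRG monolayers kept in 0.5% DMSO, chemicals were tested in duplicate over eight half-log concentrations from 100 uM for 48 h. Endpoint: HGF mRNA change relative to DMSO, normalized to ACTB/GAPDH/POLR2A.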

[19] = read-out: Insulin Like Growth Factor 1 (IGF1), IGF1 (gene 3479); test: LTEA_HepaRG_IGF1: Life Technologies and Expression Analysis (LTEA) Assay for Insulin Like Growth Factor 1 (IGF1) using HepaRG (AID 2283506)
Summary of the method: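 Differentiated human HepaRG cells were dosed for 48 h in serum-free induction medium with 0.5% DMSO, eight half-log concentrations up to 100 uM, in duplicate. IGF1 mRNA was quantified by qRT-PCR normalized to ACTB, GAPDH, POLR2A; bidirectional fitting versus DMSO.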

[20] = read-out: Intercellular Adhesion Molecule 1 (ICAM1), ICAM1 (gene 3383); test: LTEA_HepaRG_ICAM1: Life Technologies and Expression Analysis (LTEA) Assay for Intercellular Adhesion Molecule 1 (ICAM1) using HepaRG (AID 2283507)
Summary of the method: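 Using the human liver line HepaRG, compounds are tested in duplicate over 48 h at concentrations up to 100 uM. Expression is determined by TaqMan qRT-PCR, normalized to endogenous controls, and analysed relative to 0.5% DMSO vehicle.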

Measured: outcome

Sequence of Hypoxia-inducible factor 1-alpha (Homo sapiens) (Q16665 whole entry, looked up): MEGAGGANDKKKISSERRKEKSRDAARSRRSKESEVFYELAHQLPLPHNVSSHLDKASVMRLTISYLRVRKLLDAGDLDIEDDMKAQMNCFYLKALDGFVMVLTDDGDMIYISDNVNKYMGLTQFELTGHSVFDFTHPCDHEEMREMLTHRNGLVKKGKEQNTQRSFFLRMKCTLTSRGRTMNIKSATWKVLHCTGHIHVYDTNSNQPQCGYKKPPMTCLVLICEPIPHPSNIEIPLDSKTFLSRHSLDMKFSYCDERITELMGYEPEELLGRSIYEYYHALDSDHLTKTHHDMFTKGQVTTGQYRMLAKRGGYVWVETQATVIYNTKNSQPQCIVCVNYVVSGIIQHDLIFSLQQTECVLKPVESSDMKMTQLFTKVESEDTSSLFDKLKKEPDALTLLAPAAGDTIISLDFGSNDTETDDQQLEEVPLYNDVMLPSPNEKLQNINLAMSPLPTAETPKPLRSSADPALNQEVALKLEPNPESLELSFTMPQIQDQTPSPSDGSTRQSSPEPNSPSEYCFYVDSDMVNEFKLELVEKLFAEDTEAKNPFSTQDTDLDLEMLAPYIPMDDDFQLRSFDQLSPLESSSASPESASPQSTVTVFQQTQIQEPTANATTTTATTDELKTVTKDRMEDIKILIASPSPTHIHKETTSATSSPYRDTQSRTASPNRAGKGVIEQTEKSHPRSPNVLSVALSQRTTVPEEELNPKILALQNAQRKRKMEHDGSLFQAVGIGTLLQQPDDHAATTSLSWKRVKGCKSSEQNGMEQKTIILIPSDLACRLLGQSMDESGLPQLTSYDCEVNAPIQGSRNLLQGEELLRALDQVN
Sequence of Cytochrome P450 3A7 (Homo sapiens) (P24462 whole entry, looked up): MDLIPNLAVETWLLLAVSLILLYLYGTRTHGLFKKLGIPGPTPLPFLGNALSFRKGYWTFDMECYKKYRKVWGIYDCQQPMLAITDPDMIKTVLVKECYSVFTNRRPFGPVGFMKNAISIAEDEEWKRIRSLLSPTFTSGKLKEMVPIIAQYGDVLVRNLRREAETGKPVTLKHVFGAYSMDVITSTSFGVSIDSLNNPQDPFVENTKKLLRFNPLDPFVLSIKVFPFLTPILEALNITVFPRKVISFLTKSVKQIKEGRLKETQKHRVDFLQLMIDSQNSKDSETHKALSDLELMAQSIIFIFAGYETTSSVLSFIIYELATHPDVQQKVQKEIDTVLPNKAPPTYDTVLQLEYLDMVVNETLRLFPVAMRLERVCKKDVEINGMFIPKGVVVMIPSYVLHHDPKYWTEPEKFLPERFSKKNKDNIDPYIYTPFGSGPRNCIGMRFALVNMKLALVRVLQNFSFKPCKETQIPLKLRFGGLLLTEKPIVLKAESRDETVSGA

ClC1=C(Cl)C(Cl)(Cl)C(Cl)=C1Cl
inactive: all assays above

CCCCCCCCOC(=O)CCCCCCCCC(=O)OCCCCCCCC
inactive: all assays above

O=c1c(-c2ccc(O)cc2)coc2cc(O)ccc12
not listed: [16]
inactive: all other assays above

CCCCC(CC)COC(=O)CCCCC(=O)OCC(CC)CCCC (centres undefined)
inactive: all assays above

From PubChem BioAssay (EPA / NIEHS)
